# From ChEMBL document CHEMBL4888484, “Replenishing the malaria drug discovery pipeline: Screening and hit evaluation of the MMV Hit Generation Library 1 (HGL1) against asexual blood stage Plasmodium falciparum ,using a nano luciferase reporter read-out” (2022)
# Among all 4,800 compounds or so, about 410 (8.5%) showed an effect of 50% or more. What follows is part of a selection rich in strong results, with near analogues and random picks from the rest.
# Tested on: Plasmodium falciparum
# Test: Confirmatory screen in NF54 pLDH assay, in single point, at 2uM, 72h
# Assay type: functional, Erythrocyte
# Conditions: timepoint 72 hour
row,SMILES,% Inhibition [%]
1,CC[C@H](C)NC(=O)c1cn(-c2cccc(C)n2)cn1,13
2,Cc1cc(OC[C@@H](O)CNC(C)(C)CC(C)(C)C)cc(C)c1Cl,57
3,Cc1[nH]n(-c2nc(C(F)(F)F)cc(=O)[nH]2)c(=O)c1CCO,-9
4,CC(C)N(C)S(=O)(=O)Nc1ccc(Br)cc1O,9
5,COc1ccc([C@@H]2C(C#N)(C#N)C23C(=O)CC(C)(C)CC3=O)cc1,-12
6,N#CC1CCC(Nc2cnn(-c3ccncc3)c2)CC1 (stereo not drawn),11
7,COc1ncnc2c1CN(C(=O)c1cc3c(s1)CC[C@H](C)C3)CC2,13
8,O=C(Nc1ccc(N2CCCC2)c(F)c1)C(=O)Nc1ccon1,-13
9,COc1ccccc1C(=O)N1CCC([C@H](NC(=O)c2ccc3c(c2)OCO3)C(=O)NC(C)C)CC1,10
10,c1ccc(-c2nc(C[n+]3ccc4c(c3)CCCC4)cs2)cc1,56
11,Cc1ccc(C(=O)C[n+]2cc(-c3ccc(-c4ccccc4)cc3)n(C)c2N)cc1,4
12,Fc1ccc(C2=C[C@@H](c3ccc(Cl)cc3)N3N=C(c4ccc(Cl)cc4)NC3=N2)cc1,97
13,Cc1ccc(-n2c(=O)c3sccc3n(CC(=O)NCc3ccc(F)cc3F)c2=O)cc1C,-20
14,Cc1ccc(Cn2c(=O)c(C(=O)NCc3ccc4c(c3)OCO4)nn(-c3ccc(C(C)C)cc3)c2=O)cc1,52
15,CN1CCN(c2nc(-c3cccc(C(F)(F)F)c3)nc3c2cnn3Cc2ccccc2)CC1,-3
16,Cc1ccc2nc(O)c3nnc(C)n3c2c1,15
17,COc1cc(CN(C)[C@H]2CCc3nnc(C4CCOCC4)n3CC2)cc(OC)c1,1
18,Oc1csc(Cc2nc(C(F)(F)F)cs2)n1,-4
19,CCn1ncc2ccc(N[C@@H](C)C3(O)CCOCC3)cc21,12
20,Cn1cc(CCCNc2ccc(F)cn2)cn1,9
21,c1ccc(C2=NN(c3ccc(-c4cc(-c5ccccc5)[n+](-c5ccccc5)c(-c5ccccc5)c4)cc3)[C@H](c3ccccc3)C2)cc1,97
22,CC(=O)c1cccc(NC(=O)Cn2c(=O)n(CCc3ccccc3)c(=O)c3ccccc32)c1,10
23,N#CC(c1ccc(Cl)cc1)N1N=C(c2ccccc2)CC1c1ccccc1 (stereo not drawn),10
24,Cc1cc(C(=O)NCc2nc3ccccc3s2)c(C)o1,7
25,COc1ccc2cc3n(c2c1)C[C@](C(=O)NC1CCCCCC1)(c1ccccc1)N(Cc1cccc(Br)c1)C3=O,10
26,CC(O)CC(C)(C)CNC1CCCc2occc21 (stereo not drawn),-9
27,COC(C)(C)c1nc(Cn2cnc3ccccc32)no1,6
28,CCn1nccc1CNc1ccc(F)cc1F,2
